In PubChem BioAssay (NCATS):
Records with an inconclusive call do not appear. Active and inactive are the calls of the source. Calls come from the whole dose curve; as a rule, active = well fitted inhibition curve with a large enough effect; inconclusive = small, poorly fitted or top-dose-only effect; inactive = flat fitted curve, though single readings scatter. Where a SMILES comes first, the peptide text is derived from it. [ ]: non-standard residue; d: D form. pGlu = O=C1CC[C@@H](C(=O)O)N1; Thz = O=C(O)[C@@H]1CSCN1

Assays:
Assay in all cases: qHTS profiling for inhibitors of Plasmodium falciparum proliferation (AID 504749); note: nearly all actives have a fitted effect of over 60% in size
Conditions in all cases: P. falciparum in erythrocytes, SYBR Green DNA, 72 h; series mostly up to 28.7 µM
[1] = tested on: CP211
How it was run: (§1)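 Each compound contacts P. falciparum-infected red blood cells for 72 h at 37 C; lysis buffer (Tris, EDTA, saponin, Triton X, SYBR Green I) is added and fluorescence measured next morning; values normalized to controls.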

[2] = tested on: CP215
How it was run: as §1

[3] = tested on: CP217
How it was run: as §1

[4] = tested on: CP237
How it was run: as §1

[5] = tested on: CP238
How it was run: as §1

[6] = tested on: CP247
How it was run: as §1

[7] = tested on: CP250
How it was run: as §1

[8] = tested on: CP252
How it was run: as §1

[9] = tested on: CP256
How it was run: as §1

[10] = tested on: CP260
How it was run: as §1

Measured: Potency
Potency is the fitted concentration of half-maximal effect.

O=C1CC[C@@H](C(=O)N2CSC[C@H]2C(=O)O)N1 ([pGlu]-[Thz]-OH)
inactive: all assays above

CCCCCCCCCCCCCCCC(=O)OC(C)C
inactive: all assays above

COc1cc(CNC(=O)CCCC/C=C/C(C)C)ccc1O
inactive: all assays above

Nc1ccc(C(=O)O)c(O)c1
inactive: all assays above

C=CCN1C(=O)C(CC(C)C)NC1=S (stereo unspecified)
inactive: all assays above

Nc1cc(-c2ccncc2)c[nH]c1=O
inactive: all assays above

Nc1c(CC(=O)O)cccc1C(=O)c1ccc(Br)cc1
inactive: all assays above

Clc1ccccc1-c1nc(-c2ccncc2)no1
inactive: all assays above

CC1OC1P(=O)(O)O (stereo unspecified)
not listed: [10]
inactive: all other assays above

c1ccc2sc(SN3CCOCC3)nc2c1
not listed: [10]
inactive: all other assays above

Nc1ccc(O)c(C(=O)O)c1
inactive: all assays above

COc1ccc(/C=C/C(=O)Nc2ccccc2C(=O)O)cc1OC
inactive: all assays above

Cc1c(Nc2ncccc2C(=O)O)cccc1C(F)(F)F
inactive: all assays above

CC1(C)S[C@@H]2[C@H](NC(=O)[C@H](NC(=O)N3CCN(S(C)(=O)=O)C3=O)c3ccccc3)C(=O)N2[C@H]1C(=O)O
inactive: all assays above

COc1cc2c3cc1Oc1cc(ccc1O)C[C@@H]1c4c(cc(OC)c(O)c4Oc4ccc(cc4)C[C@@H]3N(C)CC2)CC[N+]1(C)C
inactive: all assays above

CCCCCCOc1ccccc1C(N)=O
inactive: all assays above

CC1(C)C[C@@H]1C(=O)N/C(=C\CCCCSC[C@H](N)C(=O)O)C(=O)O
not listed: [10]
inactive: all other assays above

C#C[C@]1(O)CC[C@H]2[C@@H]3CCc4cc(O)ccc4[C@H]3CC[C@@]21C
inactive: all assays above

O=C(O)COc1ccc(C(=O)c2cccs2)c(Cl)c1Cl
inactive: all assays above

O=C(O)/C=C/C(O)c1ccc(Cl)cc1 (stereo unspecified)
inactive: all assays above

CCCCCC[C@@H](O)C/C=C\CCCCCCCC(=O)O
inactive: all assays above

C=CCCCCCCCCC(=O)O
inactive: all assays above

N=c1ccn2c(n1)O[C@H]1[C@H](O)[C@@H](CO)O[C@H]12
inactive: all assays above

CN1CCN(c2cc3c(nn2)Oc2ccccc2N3C)CC1
inactive: all assays above

C=C(Nc1ccc(OCC)cc1)Nc1ccc(OCC)cc1
inactive: all assays above

c1ccc2sc(SSc3nc4ccccc4s3)nc2c1
inactive: all assays above

CC(C(=O)O)c1ccc2c(c1)[nH]c1ccc(Cl)cc12 (stereo unspecified)
inactive: all assays above

C=CC(N)CCC(=O)O (stereo unspecified)
inactive: all assays above

Oc1c(Br)cc(Br)c2cccnc12
inactive: all assays above

O=C(O)Cc1ccc(-c2ccccc2)cc1
inactive: all assays above

COc1cc(/C=C/C(=O)N2CCN(CC(=O)N3CCCC3)CC2)cc(OC)c1OC
inactive: all assays above

CCCOC(=O)c1ccc(O)cc1
inactive: all assays above

O=C(O)c1ccccc1Nc1cccc(C(F)(F)F)c1
inactive: all assays above

CCCCCCCCCCCC(=O)[O][Sn]([CH2]CCC)([CH2]CCC)[O]C(=O)CCCCCCCCCCC
active: [4] 10 µM | [10] 10 µM
inactive: all other assays above

CCOc1ccc2nc(S(N)(=O)=O)sc2c1
not listed: [1]
inactive: all other assays above

Cc1ccc(O)c(-n2nc3ccccc3n2)c1
inactive: all assays above

CCC1C(=O)OCC1Cc1cncn1C (stereo unspecified)
inactive: all assays above

O=C(OCc1ccccc1)c1ccccc1
active: [10] 3.16 µM
not listed: [4]
inactive: all other assays above

O=C(/C=C/c1ccccc1)NCCO
inactive: all assays above

CN1[C@@H]2CC[C@H]1CC(OC(c1ccccc1)c1ccccc1)C2 (stereo partly specified)
inactive: [7] | [10]
active: [3] 12.6 µM | [9] 12.6 µM

O=C(CCN1CCN(CCO)CC1)N1c2ccccc2Sc2ccc(C(F)(F)F)cc21
inactive: [2]
active: [4] 10 µM | [9] 11.2 µM | [10] 11.2 µM

Cc1[nH]cnc1CN1CCc2c(c3ccccc3n2C)C1=O
inactive: all assays above

O=C(Nc1ccc(C(=O)O)c(O)c1)c1ccccc1
inactive: all assays above

[O-][n+]1ccccc1SSc1cccc[n+]1[O-]
active: [1] 1.07 µM | [2] 1.35 µM | [3] 1.26 µM | [4] 0.891 µM | [5] 1.12 µM | [6] 0.891 µM | [7] 0.708 µM | [8] 1 µM | [9] 2 µM | [10] 0.708 µM

COC(=O)C1=C(C)NC(C)=C(C(=O)OCC(C)C)C1c1ccccc1[N+](=O)[O-] (stereo unspecified)
active: [9] 10 µM

CCCSc1ccc2nc(NC(=O)OC)[nH]c2c1
not listed: [6]
inactive: all other assays above

CC(N)C(=O)OC(C)(C)Cc1ccc(Cl)cc1 (stereo unspecified)
inactive: [7] | [9]
active: [4] 4.47 µM

CCOC(=O)c1ccccc1O
not listed: [7]
inactive: all other assays above

NC(=O)C(c1ccccc1)(c1ccccc1)[C@@H]1CCN(CCc2ccc3c(c2)CCO3)C1
inactive: [7]

Cc1cc(O)c2ccccc2c1O
not listed: [7]
inactive: all other assays above

Cc1nc2ccccc2n1Cc1ccc(Cl)cc1
inactive: [4] | [5] | [7] | [10]

O=C(O)[C@H](O)[C@@H](O)[C@H](O)[C@H](O)CO
inactive: all assays above

CC(=O)[C@]1(O)Cc2c(O)c3c(c(O)c2[C@@H](O[C@H]2C[C@H](N)[C@H](O)[C@H](C)O2)C1)C(=O)c1c(O)cccc1C3=O
active: [1] 10.7 µM | [2] 12 µM | [4] 2.51 µM | [6] 5.62 µM | [7] 11.2 µM | [10] 3.55 µM

C[S+](CC[C@H](N)C(=O)O)C[C@H]1O[C@@H](n2cnc3c(N)ncnc32)[C@H](O)[C@@H]1O (stereo partly specified)
inactive: [1] | [2] | [4] | [8] | [10]

COc1cc(/C=C/C(=O)CC(=O)/C=C/c2ccc(O)c(OC)c2)ccc1O
active: [2] 16.9 µM | [6] 8.91 µM | [7] 8.91 µM

CN(C)c1ccc(C(=C2C=CC(=[N+](C)C)C=C2)c2ccccc2)cc1
active: [3] 11.2 µM | [4] 8.91 µM | [6] 6.31 µM | [7] 11.2 µM | [8] 12.6 µM | [9] 10 µM | [10] 7.08 µM

O=C(O)[C@H](CC(=O)N1C[C@H]2CCCC[C@H]2C1)Cc1ccccc1
inactive: all assays above

CCCCCCCCCCCCCCCCCC(=O)O
not listed: [1]
inactive: all other assays above

CCCCC[C@H](O)/C=C/[C@@H]1[C@@H](C/C=C\CCCC(=O)O)[C@@H](O)C[C@H]1O
inactive: all assays above

O=c1[nH]c2ccccc2n1CCCN1CCN(C(c2ccccc2)c2ccccc2)CC1
active: [4] 8.91 µM

Cc1ccc(C(=O)c2ccc(CC(=O)O)n2C)cc1
inactive: all assays above

COc1ccc(-c2cc(=S)ss2)cc1
inactive: all assays above

CC1(C)[C@@H](O)CC[C@]2(C)[C@H]3C(=O)C=C4[C@@H]5C[C@@](C)(C(=O)O)CC[C@]5(C)CC[C@@]4(C)[C@]3(C)CC[C@@H]12
inactive: all assays above

CN1[C@@H](CC(=O)c2ccccc2)CCC[C@H]1C[C@H](O)c1ccccc1
active: [4] 7.94 µM
inactive: [1] | [6] | [7]

Cc1ccccc1CNc1ncnc2c1ncn2C1OC(CO)C(O)C1O (stereo unspecified)
inactive: all assays above

CN1[C@@H]2CC[C@H]1CC(OC(=O)C(CO)c1ccccc1)C2 (stereo partly specified)
not listed: [9]
inactive: all other assays above

CCCC(=O)OC[C@@H](OC(=O)CCC)[C@@H](OC(=O)CCC)[C@H](Cn1c2nc(=O)[nH]c(=O)c-2nc2cc(C)c(C)cc21)OC(=O)CCC
inactive: [1] | [2] | [4]

O=C1CN(/N=C/c2ccc(-c3ccc([N+](=O)[O-])cc3)o2)C(=O)N1
active: [6] 4.47 µM
not listed: [2] | [4]
inactive: all other assays above

O=C(O)c1cc(O)c(O)c(O)c1
active: [7] 5.62 µM
not listed: [4] | [6] | [10]
inactive: all other assays above
